PubChem BioAssay AID1619 (SRMLSC, 2009)
In all, about 220,000 compounds went through this assay and about 830 (0.38%) were called active.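 How the source made its calls: active means compound inhibiting the enzyme by more than half at any dose during confirmatory dose-response retesting; inconclusive means strong single-dose inhibitors picked by rank but not retested; inactive means the rest.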 Not all results are given here. Measured potencies and affinities stand elsewhere.

These compounds were tested against Leucine aminopeptidase (Plasmodium falciparum (isolate 3D7)) (UniProt Q8IL11) (assay: P. falciparum M17LAP inhibitors, primary screen, biochemical, fluorogenic H-Leu-NHMec substrate, 1536-well (AID 1619;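 further: plate controls were full reaction with DMSO carrier for no effect and no enzyme background for full effect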)). Details: recombinant M17LAP, H-Leu-NHMec fluorogenic kinetic assay; at 30 µM; hits give high values.
Chain of Leucine aminopeptidase (Plasmodium falciparum (isolate 3D7)) (Q8IL11 whole entry, looked up): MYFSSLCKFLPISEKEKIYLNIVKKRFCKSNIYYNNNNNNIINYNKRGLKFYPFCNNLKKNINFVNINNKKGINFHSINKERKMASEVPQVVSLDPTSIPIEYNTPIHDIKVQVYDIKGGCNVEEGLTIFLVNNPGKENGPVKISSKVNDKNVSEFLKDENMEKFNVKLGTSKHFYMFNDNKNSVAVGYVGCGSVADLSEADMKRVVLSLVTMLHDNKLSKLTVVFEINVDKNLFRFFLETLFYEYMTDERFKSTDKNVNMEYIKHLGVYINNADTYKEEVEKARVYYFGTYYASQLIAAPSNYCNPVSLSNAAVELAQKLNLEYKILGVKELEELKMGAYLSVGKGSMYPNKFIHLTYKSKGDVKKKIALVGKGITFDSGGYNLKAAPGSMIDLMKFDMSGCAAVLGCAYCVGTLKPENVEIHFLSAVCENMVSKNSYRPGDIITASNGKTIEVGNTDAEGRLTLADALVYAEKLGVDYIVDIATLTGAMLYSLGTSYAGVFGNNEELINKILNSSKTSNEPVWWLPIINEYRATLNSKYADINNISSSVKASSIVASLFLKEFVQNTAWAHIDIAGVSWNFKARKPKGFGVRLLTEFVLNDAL

inhibition, inactive:
CCCCOc1ccc(N(CC(=O)NCC2CCCO2)C(=O)CCC(=O)Nc2nccs2)cc1 (configuration not stated) -11.6%, CCOc1ccc(NC(=O)C2CC(=O)NC(N3CCc4ccccc43)=N2)cc1 (configuration not stated) 13.4%, O=C(CSc1nccc(-c2cccs2)n1)Nc1ccc(F)c(Cl)c1 8.92%, CCCC(=O)Nc1ccc2c(c1)c1ccccc1n2CC -0.99%, CCn1c2ccccc2c2cc(NC(=O)CC(C)=O)ccc21 -12.3%, Nc1cc(=O)[nH]c(SCC(=O)Nc2ccc(F)c(Cl)c2)n1 45.2%, O=C(CSc1nccc(=O)[nH]1)Nc1ccc(F)c([N+](=O)[O-])c1 31.4%, CCC(=O)Nc1ccc(Br)c(Cl)c1 -2.61%, CN(C)S(=O)(=O)c1cccc(NC(=S)NCCCn2ccnc2)c1 2.61%, Cn1nnc2cc(C(=O)N3CCC(c4ccccc4)C3)ccc21 (configuration not stated) 9.75%, O=C(COc1ccc(/C=N/NC(=O)c2ccc(O)cc2)cc1)Nc1cccc([N+](=O)[O-])c1 -2.3%, CNC(=S)Nc1cccc(Cl)c1C 0.94%, CCn1c(Cc2ccccc2)nnc1SCc1ccc([N+](=O)[O-])cc1 -12%, Cc1[nH]c2ccccc2c1N=Nc1cc(C(=O)O)cc(C(=O)O)c1 21.5%, CC(=O)c1cccc(N=Nc2c(C)[nH]c3ccccc23)c1 -8.29%, Oc1[nH]c2ccccc2c1N=Nc1ccccc1 7.84%, Oc1[nH]c2ccccc2c1N=Nc1ccc(F)cc1 26.1%, COc1cccc(CNC(=O)CCC2CCCN(Cc3cc4ccccc4o3)C2)c1 (configuration not stated) -1.88%, Cc1nnc(SCc2cc(=O)[nH]c(=S)[nH]2)s1 27.4%, O=c1cc(Cc2ccccc2)[nH]c(=S)[nH]1 0.4%, O=C(NC1CCS(=O)(=O)C1)c1cn(-c2ccccc2)nc1-c1ccccc1 (configuration not stated) -4.23%, Cc1cc(C)nc(N2CCCC(C(=O)NC(C)CCc3ccco3)C2)n1 (configuration not stated) 2.6%, CC(OC(=O)CCCc1nc2ccccc2s1)C(=O)NC(N)=O (configuration not stated) -1.53%, Cc1ccccc1S(=O)(=O)c1cc(C#N)c(=O)[nH]c1N -8.15%, COc1ccc(N(CC(=O)NCc2ccccc2)S(=O)(=O)c2c(C)noc2C)cc1 -3.73%, CCOc1ccc(NC(=S)NCc2nc3ccccc3[nH]2)cc1 -5.56%, O=C(O)CC1S/C(=N/N=C/c2ccc(-c3ccc(Cl)cc3[N+](=O)[O-])o2)NC1=O (configuration not stated) 31.2%, Cc1ccc(-c2ccc(/C=N/N3C(=O)C4C5C=CC(CC5)C4C3=O)o2)c([N+](=O)[O-])c1 (configuration not stated) 5.1%, COc1cc(-c2cc(C(=O)Nc3nc4ccccc4s3)c3ccccc3n2)cc(OC)c1OC 4.34%, c1ccc(CN2c3ccccc3-c3nc4ccccc4n3C2c2ccccn2)cc1 (configuration not stated) 1.51%, COCCOC(=O)C1=C(C)NC(=O)NC1/C=C/c1ccccc1 (configuration not stated) 0.26%, N#C/C(=C/c1ccc(F)cc1)S(=O)(=O)c1ccccc1 -4.38%, Cc1cc(C)c(/C=C(\C#N)S(=O)(=O)c2ccccc2)[nH]1 -7.74%, COc1cccc(OCCn2cccc2/C=C2/C(=N)N3OC(C)=CC3=NC2=O)c1 0.81%, CC1=CC2=NC(=O)/C(=C\c3cccn3CCOc3ccccc3)C(=N)N2O1 8.69%, Cc1nn(-c2ccccc2)c(C)c1C(=O)NCc1ccc(F)cc1 -15.7%, FC(F)(F)c1cnc(-c2cnc(-c3cccnc3)nc2)c(Cl)c1 1.19%, c1coc(-c2nc(-c3ccco3)c(-c3ccco3)nc2-c2ccco2)c1 48.1%, c1coc(-c2ncc[nH]2)c1 -2.51%, COc1ccc(/C=N/N2CCN(c3ccncc3S(=O)(=O)N3CCCCC3)CC2)cc1 0%, Cc1cc(C(=O)OCC(N)=O)c(C)n1-c1ccccc1 3.65%, Cc1cc(C(=O)COC(=O)c2cccnc2Cl)c(C)n1-c1c(C)n(C)n(-c2ccccc2)c1=O 10.5%, CCOc1ncccc1C(=O)OCC(=O)c1cc(C)n(Cc2ccco2)c1C 6.52%, CCCn1c(C)cc(C(=O)COC(=O)c2nccnc2N)c1C 6.47%, COc1ccc(Nc2nc(N)nc(CN3CCC(Cc4ccccc4)CC3)n2)cc1 -2.44%, CCOC(=O)CC(=O)CSc1n[nH]c(=O)[nH]c1=O -5.31%, CCn1c(SCC(=O)C(C)(C)C)nnc1-c1ccccc1OC 6.79%, C=CCn1c(SCC(=O)c2ccc(O)c(O)c2)nnc1-c1cccnc1 22.5%, CCn1c(SCC(=O)O)nnc1-c1ccccc1OC -7.5%, C=CCn1c(SCC(=O)c2ccc(OC)cc2)nnc1-c1cc2cccc(OC)c2o1 3.95%, CCC(=O)Nc1ccc(C(=O)NNC(=O)C(c2ccccc2)c2ccccc2)cc1 5.41%, O=C(CNC(=O)c1ccc([N+](=O)[O-])cc1)N/N=C\c1ccc(OC(=O)c2ccccc2)cc1 -2.63%, COc1ccc(S(=O)(=O)NCCc2ccccc2)cc1 -1.2%, Cc1nn(C)cc1/C=N/NC(=O)Cn1cncn1 0.36%, C=CCN1C(=O)CC(C(=O)NC)SC1=Nc1ccc(C(=O)OCC)cc1 (configuration not stated) 4.4%, CC(=O)Nc1c(C(=O)N2CCN(c3ccccn3)CC2)cnn1-c1ccc(C)cc1 11%, CC1=CC(C)C2C(=O)N(O)C(=O)C2C1 (configuration not stated) 1.69%, CN(c1ccc(F)cc1)S(=O)(=O)c1ccc(Cl)c(C(=O)OCC(=O)NCc2ccco2)c1 4.4%, NC1=NC(=O)/C(=C\c2ccco2)S1 25.9%, COc1ccc(NS(=O)(=O)c2cccs2)c(OC)c1 -8.72%, COc1ccc(Nc2nc3ccccc3nc2NS(=O)(=O)c2cccs2)cc1 9.26%, COc1ccc(S(=O)(=O)/N=C2/NC(=O)/C(=C\c3ccco3)S2)cc1 22.2%
